In all, about 5,500 compounds went through this assay and about 2,000 (36%) were called active. Roughly 18% stayed inconclusive and do not appear here. Cut-off read from the data, not from the text of the source: active = normalized growth mostly below about 0.91 (no sharp cut-off); inconclusive = no clear call, values can overlap the other calls; inactive = mostly above about 0.92. Some of the results follow.
Assay: chemical genetic growth profiling, strain panel (AID 1159580);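 note: tested at 20 µM; growth read once vehicle control cultures reached saturation at 30 °C; 1 = growth at the plate median or of vehicle wells; lower values mean less growth of the strain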
Settings: growth OD

Measured: normalized growth

O=C(O)CCC(=O)OC[C@@H](NC(=O)C(Cl)Cl)[C@H](O)c1ccc([N+](=O)[O-])cc1
inactive: S. cerevisiae deletion strains, locus YJR043C, strain POL32, active compounds read low 0.977 | S. cerevisiae deletion strains, locus YJR066W, strain TOR1, active compounds read low 0.981 | S. cerevisiae deletion strains, locus YKL009W, strain mrt4, active compounds read low 1 | S. cerevisiae deletion strains, locus YKL068W, active compounds read low 0.962 | S. cerevisiae deletion strains, locus YKL085W, strain MDH1 (second series), active compounds read low 0.99 | S. cerevisiae deletion strains, locus YKL085W, strain MDH1, active compounds read low 0.99 | S. cerevisiae deletion strains, locus YKL160W, strain elf1, active compounds read low 0.98 | S. cerevisiae deletion strains, locus YKL190W, strain CNB1, active compounds read low 0.993 | S. cerevisiae deletion strains, locus YKR001C, strain vps1, active compounds read low 0.967 | S. cerevisiae deletion strains, locus YKR026C, strain gcn3, active compounds read low 0.984 | S. cerevisiae deletion strains, locus YKR091W, strain srl3, active compounds read low 0.971 | S. cerevisiae deletion strains, locus YLL001W, strain dnm1, active compounds read low 0.937 | S. cerevisiae deletion strains, locus YLL026W, active compounds read low 0.974 | S. cerevisiae deletion strains, locus YLL041C, strain sdh2, active compounds read low 0.993 | S. cerevisiae deletion strains, locus YLR027C, strain aat2, active compounds read low 0.99 | S. cerevisiae deletion strains, locus YLR039C, strain RIC1, active compounds read low 0.964 | S. cerevisiae deletion strains, locus YLR058C, strain SHM2, active compounds read low 0.976 | S. cerevisiae deletion strains, locus YLR102C, strain apc9, active compounds read low 0.977 | S. cerevisiae deletion strains, locus YLR113W, strain HOG1, active compounds read low 0.973 | S. cerevisiae deletion strains, locus YLR221C, strain rsa3, active compounds read low 0.918 | S. cerevisiae deletion strains, locus YLR258W, strain gsy2, active compounds read low 0.984 | S. cerevisiae deletion strains, locus YLR262C, strain YPT6 (second series), active compounds read low 0.966 | S. cerevisiae deletion strains, locus YLR262C, strain YPT6, active compounds read low 0.866 | S. cerevisiae deletion strains, locus YLR268W, strain sec22, active compounds read low 0.974 | S. cerevisiae deletion strains, locus YLR320W, strain mms22, active compounds read low 0.944 | S. cerevisiae deletion strains, locus YLR330W, strain CHS5, active compounds read low 0.985 | S. cerevisiae deletion strains, locus YLR342W, strain FKS1 (second series), active compounds read low 1.01 | S. cerevisiae deletion strains, locus YLR342W, strain FKS1, active compounds read low 0.986 | S. cerevisiae deletion strains, locus YLR357W, strain rsc2, active compounds read low 1 | S. cerevisiae deletion strains, locus YLR370C, strain arc18, active compounds read low 0.944 | S. cerevisiae deletion strains, locus YLR371W, strain rom2, active compounds read low 0.979 | S. cerevisiae deletion strains, locus YLR384C, strain iki3, active compounds read low 0.987 | S. cerevisiae deletion strains, locus YLR418C, strain cdc73, active compounds read low 0.974 | S. cerevisiae deletion strains, locus YML016C, strain PPZ1, active compounds read low 0.979 | S. cerevisiae deletion strains, locus YML032C, strain rad52, active compounds read low 0.968 | S. cerevisiae deletion strains, locus YML120C, strain ndi1, active compounds read low 0.936 | S. cerevisiae deletion strains, locus YML124C, strain tub3, active compounds read low 0.994 | S. cerevisiae deletion strains, locus YMR058W, strain fet3, active compounds read low 0.983 | S. cerevisiae deletion strains, locus YMR078C, strain ctf18, active compounds read low 0.978 | S. cerevisiae deletion strains, locus YMR125W, strain sto1, active compounds read low 0.962 | S. cerevisiae deletion strains, locus YMR129W, active compounds read low 0.988 | S. cerevisiae deletion strains, locus YMR205C, strain PFK2, active compounds read low 1.01 | S. cerevisiae deletion strains, locus YMR223W, strain ubp8, active compounds read low 0.997 | S. cerevisiae deletion strains, locus YMR231W, strain pep5, active compounds read low 0.996 | S. cerevisiae deletion strains, locus YMR263W, strain SAP30, active compounds read low 1.01 | S. cerevisiae deletion strains, locus YMR307W, strain GAS1, active compounds read low 1.05 | S. cerevisiae deletion strains, locus YNL067W, strain RPL9B, active compounds read low 1.03 | S. cerevisiae deletion strains, locus YNL071W, strain lat1, active compounds read low 0.989 | S. cerevisiae deletion strains, locus YNL153C, strain GIM3, active compounds read low 1.02 | S. cerevisiae deletion strains, locus YNL183C, strain NPR1, active compounds read low 0.93 | S. cerevisiae deletion strains, locus YNL209W, strain ssb2, active compounds read low 0.971 | S. cerevisiae deletion strains, locus YNL233W, strain BNI4, active compounds read low 1.02 | S. cerevisiae deletion strains, locus YNL248C, strain rpa49, active compounds read low 1.02 | S. cerevisiae deletion strains, locus YNL271C, strain bni1, active compounds read low 0.97 | S. cerevisiae deletion strains, locus YNL298W, strain CLA4, active compounds read low 0.983 | S. cerevisiae deletion strains, locus YNL307C, strain MCK1, active compounds read low 0.99 | S. cerevisiae deletion strains, locus YNL322C, strain KRE1 (second series), active compounds read low 0.962 | S. cerevisiae deletion strains, locus YNR049C, strain mso1, active compounds read low 0.972 | S. cerevisiae deletion strains, locus YNR052C, strain pop2, active compounds read low 0.989 | S. cerevisiae deletion strains, locus YOL006C, strain TOP1, active compounds read low 1.15 | S. cerevisiae deletion strains, locus YOL012C, strain htz1 0.661 | S. cerevisiae deletion strains, locus YOL147C, strain pex11, active compounds read low 0.988 | S. cerevisiae deletion strains, locus YOR001W, strain rrp6, active compounds read low 1.04 | S. cerevisiae deletion strains, locus YOR061W, strain CKA2, active compounds read low 0.967 | S. cerevisiae deletion strains, locus YOR069W, strain VPS5, active compounds read low 0.967 | S. cerevisiae deletion strains, locus YOR070C, strain gyp1, active compounds read low 0.999 | S. cerevisiae deletion strains, locus YOR080W, strain dia2, active compounds read low 0.98 | S. cerevisiae deletion strains, locus YOR083W, strain WHI5, active compounds read low 0.978 | S. cerevisiae deletion strains, locus YOR106W, strain vam3, active compounds read low 0.998 | S. cerevisiae deletion strains, locus YOR136W, strain idh2, active compounds read low 0.984 | S. cerevisiae deletion strains, locus YOR144C, strain elg1, active compounds read low 0.988 | S. cerevisiae deletion strains, locus YOR184W, strain ser1, active compounds read low 0.987 | S. cerevisiae deletion strains, locus YOR231W, strain MKK1, active compounds read low 0.971 | S. cerevisiae deletion strains, locus YOR265W, strain rbl2, active compounds read low 0.976 | S. cerevisiae deletion strains, locus YOR270C, strain vph1, active compounds read low 0.987 | S. cerevisiae deletion strains, locus YOR290C, strain snf2, active compounds read low 0.928 | S. cerevisiae deletion strains, locus YOR316C, strain cot1, active compounds read low 0.97 | S. cerevisiae deletion strains, locus YPL051W, strain arl3, active compounds read low 0.998 | S. cerevisiae deletion strains, locus YPL078C, strain atp4, active compounds read low 0.988 | S. cerevisiae deletion strains, locus YPL106C, strain sse1, active compounds read low 0.944 | S. cerevisiae deletion strains, locus YPL240C, strain hsp82, active compounds read low 0.995 | S. cerevisiae deletion strains, locus YPL256C, strain CLN2, active compounds read low 0.981 | S. cerevisiae deletion strains, locus YPR119W, strain clb2, active compounds read low 0.982 | S. cerevisiae deletion strains, locus YPR141C, strain kar3, active compounds read low 0.975 | S. cerevisiae deletion strains, locus YPR163C, strain tif3, active compounds read low 0.983 | S. cerevisiae deletion strains, locus YPR167C, strain met16, active compounds read low 0.991 | S. cerevisiae deletion strains, strain wtn01, active compounds read low 1 | S. cerevisiae strains, strain wild type, active compounds read low 0.984

Reference: PubChem BioAssay AID1159580 (chemical genetic matrix, 2015)
